What follows are molecules tested against AMP-activated protein kinase, AMPK (Homo sapiens) (UniProt P54646+O43741+P54619+Q9UGJ0+Q9Y478+Q13131+Q9UGI9) (assay: AMP-dependent Kinase enzyme assay. An in vitro enzyme assay that detects ADP turnover that is directly proportional to AMPK activity. This uses naive AMPK that is activated during the assay with MK-8722). Conditions: 30 µM.
Format: functional
Set-up: scale not given: direction of the effect not stated beside the values

| SMILES | Percent Effect [%] |
| --- | --- |
| COc1cccc(-c2nc(CNCc3cccnc3)cs2)c1 | -1.6 |
| O=C(CNc1ccc(OC2CCOC2)cc1)NCc1ccc(F)cc1 (centres undefined) | 18.1 |
| Nc1cc(N2CCC(c3cc(Cc4ccccc4)n[nH]3)CC2)ccn1 | -5.64 |
| C=C(C)CN(CC)C(=O)CN1CCCC1C(=O)N(C)C (centres undefined) | 3.77 |
| CC(NCc1nnc2n1CCCC2)c1nc(Cc2ccccc2)no1 (centres undefined) | -1.56 |
| Cc1cc(C(F)F)nn1CC(=O)NCc1nccn1C | 5.16 |
| COc1ccccc1NC(=O)c1cnc(C2CCN(C(C)=O)C2)nc1C (centres undefined) | 5.26 |
| Cc1ccc(-c2cc(CN(CC(N)=O)CC(C)C)on2)cc1 | -6.41 |
| Cn1cccc1C1CCCN1Cc1noc(C(C)(C)C)n1 (centres undefined) | -15 |
| COC(=O)CC1CCCCN1CC(=O)Nc1ccc(F)cc1Cl (centres undefined) | 8.66 |
| Cc1c(C(=O)NC2CCCC2)nnn1-c1ccccc1 | -3.83 |
| Cc1nn(C2CCCC2)c2nc(C(C)(C)CN3CCN(C)CC3)[nH]c12 | 14.1 |
| Cc1cc(C)c(C#N)c(NCCSc2nncn2C)n1 | -0.426 |
| Cc1cccc(OC2CCN(Cc3ncc[nH]3)CC2)c1 | -0.938 |
| CC1COCCN1C(=O)Cc1cc(Cl)c2c(c1)OCCO2 (centres undefined) | 13.4 |
| Fc1ccc(N2CCCN(c3ccc(Cn4ccnc4)cn3)CC2)cc1 | -3.34 |
| CCc1nc(C)c(CC(=O)N2CCC3(CC2)OCCCC3OC)c(=O)[nH]1 (centres undefined) | -123 |
| Cc1csc(CCNC(=O)N2CCC(NC(=O)OC(C)(C)C)CC2)n1 | -1.4 |
| Cc1ccc(C(=O)NC2CCCN(CC(N)=O)C2)c(=O)[nH]1 (centres undefined) | 2.52 |
| Cc1cc(C)n(C2CN(c3nc(N)nc4c3CCCC4)C2)n1 | -1.57 |

| SMILES | Percent Effect [%] |
| --- | --- |
| CCN(C)Cc1cccc(CNC(=O)CSCc2ccccn2)c1 | 4.61 |
| c1nc(N2CCOCC2)sc1-c1cncn1CCCN1CCCCC1 | -0.295 |
| CSCCC(=O)N1CCN(CC(O)C(C)(C)C)CC1 (centres undefined) | -4.07 |
| Cc1csc(C(=O)N2CCC(S(C)(=O)=O)C2)c1 (centres undefined) | -5.3 |
| O=C(CCn1cc(Cl)cn1)N1CCCC(O)(CO)CC1 (centres undefined) | -3.36 |
| Cc1nc(N)nc(C)c1CC(=O)N1CCC2(CC1)OCCCC2O (centres undefined) | 73.8 |
| CC(C)N(CC(=O)Nc1cccc(C#N)c1)C1CC1 | 0.161 |
| O=C(C1CCCOC1)N1CCN(CC(F)(F)F)c2ccccc21 (centres undefined) | 6.14 |
| CCOc1cc(F)ccc1NC1CCN(CC(F)(F)F)C1=O (centres undefined) | -28.4 |
| CN(CCc1ccccc1)Cc1c(C2CCNCC2)[nH]c2ncccc12 | 7.86 |
| O=C(Nc1cccc(F)c1)NC1CCN(Cc2ccncc2)CC1 | 1.71 |
| CC(=O)N1CCCC1CCc1ccnc(-c2cncnc2)c1 (centres undefined) | 22.4 |
| Cc1n[nH]c(C)c1CCc1n[nH]c(=O)n1Cc1cccs1 | -7.17 |
| Cc1cc(C2CCCN(Cc3cccnc3)C2)n[nH]1 (centres undefined) | -0.765 |
| CC(C)N(CC(=O)Nc1cccc(C(=O)N(C)C)c1)C1CC1 | 1.38 |
| Cc1ccccc1OCCn1cnc2oc(C)c(C(=O)O)c2c1=O | 14.5 |
| c1ccc(CCN2CCC(OCC3CCCCO3)CC2)nc1 (centres undefined) | 11.2 |
| Cc1ncsc1C(=O)NCCCN1CCCCCC1=O | -10 |
| O=C1NCC(C(=O)NCc2ccccc2CN2CCOCC2)N1 (centres undefined) | -5.09 |
